High-throughput results as filed in PubChem BioAssay.
G9a inh: G9a (human) methyltransferase inhibition; Potency, µM (doses to about 102 µM), usual class: inhibitors; actives 8.8% (n = 350,000); AID 504332; Q96KQ7; G9a H3K9 monomethylation, AlphaScreen, 2 h; note: nearly all actives have a fitted effect of over 75% in size
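Using a bead-based AlphaScreen, monomethylated H3K9 product from 2 h room-temperature reactions (G9a 20 nM, peptide 500 nM, SAM 20 uM) was detected with 0.5 ug/mL rabbit anti-H3K9me1 antibody.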
HP1b binding inh: blocks HP1-beta chromodomain binding to methylated histone tails. Potency, µM (titrated, usually from 114 µM), usual class: inhibitors. AlphaScreen HP1-beta / biotin-H3K9me3 peptide binding. AID 540317. actives 0.56% (n = 390,000); note: nearly all actives have a fitted effect of over 70% in size
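Compound inhibition of the preformed complex between 50 nM HP1-beta and 50 nM biotinylated H3K9me3 peptide was read by AlphaScreen. Buffer was PBS pH 7.4 with 0.01% Tween-20. Incubations ran 30 min at room temperature, with 10 ug/mL donor/acceptor beads.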
BAZ2B inh: blocks human BAZ2B; Q9UIF8; AlphaScreen BAZ2B-H3K14Ac peptide displacement; Potency, µM (series often up to 114 µM), actives largely listed as inhibitors; actives 4.4% (n = 360,000); AID 504333; note: nearly all actives have a fitted effect of over 60% in size
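In this displacement format the biotinylated H3(5-23) peptide acetylated at Lys14 serves as ligand at 50 nM, with BAZ2B at 50 nM in PBS pH 7.4 containing 0.01% Tween-20. Donor and acceptor beads are 10 ug/mL final.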
L3MBTL1 block: inhibitors of human L3MBTL1 | Q9Y468 | AlphaScreen L3MBTL1–H3K9me1 peptide binding | Potency, µM (doses to about 57.1 µM), hits mostly inhibitors | actives 0.66% (n = 230,000); note: nearly all actives have a fitted effect of over 60% in size
Target sequence (Q9Y468 whole entry, looked up): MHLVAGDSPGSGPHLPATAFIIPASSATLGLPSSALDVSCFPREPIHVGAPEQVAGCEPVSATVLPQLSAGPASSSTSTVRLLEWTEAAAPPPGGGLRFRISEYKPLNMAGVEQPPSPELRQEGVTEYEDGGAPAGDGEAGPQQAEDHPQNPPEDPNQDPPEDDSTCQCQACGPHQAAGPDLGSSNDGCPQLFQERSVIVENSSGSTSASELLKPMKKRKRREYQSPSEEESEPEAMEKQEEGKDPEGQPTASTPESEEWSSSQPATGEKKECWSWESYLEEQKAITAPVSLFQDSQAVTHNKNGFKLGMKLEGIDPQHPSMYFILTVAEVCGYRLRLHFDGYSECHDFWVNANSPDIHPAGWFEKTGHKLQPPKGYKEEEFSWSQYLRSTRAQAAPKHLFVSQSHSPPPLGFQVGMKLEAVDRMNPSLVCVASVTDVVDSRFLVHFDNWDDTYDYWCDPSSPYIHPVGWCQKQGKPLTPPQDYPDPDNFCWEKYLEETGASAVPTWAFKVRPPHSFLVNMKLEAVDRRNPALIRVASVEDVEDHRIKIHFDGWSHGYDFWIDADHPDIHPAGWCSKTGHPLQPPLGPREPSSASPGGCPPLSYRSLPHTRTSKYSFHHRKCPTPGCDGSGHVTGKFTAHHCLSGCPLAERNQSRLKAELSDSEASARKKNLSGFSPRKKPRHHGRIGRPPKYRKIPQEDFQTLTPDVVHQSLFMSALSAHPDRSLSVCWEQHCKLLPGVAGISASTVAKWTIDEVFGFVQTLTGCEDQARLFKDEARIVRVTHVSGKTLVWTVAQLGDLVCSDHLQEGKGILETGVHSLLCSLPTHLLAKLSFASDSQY
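L3MBTL1 (50 nM) pre-complexed 30 min with biotinylated H3(1-15)K9me1 peptide (75 nM), then compounds added for 30 min at room temperature; AlphaScreen streptavidin donor/nickel chelate acceptor beads (10 ug/mL final) read after 30 min dark incubation.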
JMJD2A Tudor: JMJD2A Tudor domain (human) inhibition | AlphaScreen JMJD2A-Tudor / H3K4me3 peptide binding | Potency, µM (top dose mostly 114 µM), hits mostly inhibitors | actives 4.4% (n = 390,000) | AID 504339; note: nearly all actives have a fitted effect of over 50% in size
Sfp PPTase inh: blocks B. subtilis Sfp PPTase activity; Biochemical Sfp PPTase activity, qHTS; Potency, µM, most hits filed as inhibitors; actives 3.5% (n = 310,000);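 note: the enzyme is Sfp with the accession as filed and its product quenches rhodamine fluorescence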
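Reaction rates are the 30-min fluorescence difference (ex 525, em 598 nm) in wells containing 15 nM Sfp, 5 uM rhodamine-CoA and 12.5 uM BHQ-2-YbbR at pH 7.6 with 10 mM MgCl2.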
Hits are given with their value; . = inactive; ? = inconclusive; / = no result shown; [ ] = another dose, or the depositor's remark. Sampled rows, rich in hits. Any-hit rate of the full collection: about 12%. Calls come from the whole dose curve; as a rule, active = well fitted curve in the direction sought with a large enough effect; inconclusive = small, poorly fitted or top-dose-only effect, or another doubt; inactive = no such curve, though single readings can be large; an effect the other way counts as inactive or inconclusive.

SMILES | G9a inh | HP1b binding inh | BAZ2B inh | L3MBTL1 block | JMJD2A Tudor | Sfp PPTase inh
CC(C)(C)N=C1NN=C(c2ccc(Cl)cc2)CS1 | . | . | ? | . | ? | .
COc1ccc(/C=C/c2nc(C#N)c(N3CCN(c4ccccc4)CC3)o2)cc1OC | . | . | . | / | . | /
COC(=O)C/C=C\[C@@H](C)[C@@H](/C=N\O[C@@H](C)c1cn([C@H]2COC[C@H]2O)nn1)OC | / | / | / | / | / | .
N=C1/C(=C/c2ccc(Br)o2)C(=O)N=C2SC(CC(=O)N3CCCC3)=NN12 | ? | . | 50µM | / | ? | .
O=[N+]([O-])c1ccc(OCCCCN2CCc3ccccc3C2)cc1 | 35µM | ? | 79µM | . | 20µM | .
Cn1cncc1C#Cc1ccc2cc(CCO)oc(=O)c2c1 | .[0.501 µM] | . | 56µM | . | . | /
CCC(C(=O)Nc1nc(C)cs1)c1ccccc1 (stereo unspecified) | . | . | . | . | 50µM | .
COc1ccc(CNC(=O)C(C#N)c2nc3ccccc3nc2N2CCCC2)cc1 (stereo unspecified) | . | . | . | . | . | .
Cc1[nH]n(-c2ccccc2)c(=O)c1/C=N/c1ccccn1 | . | . | ? | . | . | .
Cc1cccc2cc(C#N)c(SCC#N)nc12 | 25.1µM | . | . | . | . | .
CC(=O)c1c(C)oc2ccc(N(C(=O)Oc3ccccc3)S(=O)(=O)c3ccc(Br)cc3)cc12 | . | . | . | / | . | /
Cc1ccc(Nc2nc(-c3sc(NC(=O)c4ccc([N+](=O)[O-])cc4)nc3C)cs2)cc1 | / | / | 45µM | . | / | .
CCCC(c1nnnn1Cc1ccco1)N1CCN(c2ccccc2)CC1 (stereo unspecified) | ? | . | 56µM | . | . | .
c1coc(CNc2nc(N3CCCCC3)nc3ccccc23)c1 | ? | . | ? | . | . | ?
O=S(=O)(Nc1ccc(N2CCOCC2)cc1)c1ccc2ccccc2c1 | 39.8µM | . | ? | / | ? | .
CCOC(=O)c1ccc(NC(=O)CC2C(=O)N(c3cccc(OC)c3)C(=O)N2Cc2cccnc2)cc1 (stereo unspecified) | . | . | . | / | . | /
COc1ccc(C(C[N+](=O)[O-])c2c(-c3ccccc3)cc3ccccn23)cc1OC (stereo unspecified) | 10µM | . | ? | / | . | .
CCCc1ccc(C(=O)NNc2cc(Cl)ccc2Cl)cc1 | ? | . | . | . | . | .
Nc1nnc(SCC(=O)OCC(=O)c2ccccc2Br)s1 | 39.8µM | . | . | / | . | .
COCCCN1C(=O)C(O)=C(C(=O)c2ccco2)C1c1ccccc1 (stereo unspecified) | .[12.7 µM] | . | ? | . | 50.1µM | .
COc1ccc(C(=O)NC(=S)NC2CCSC2=O)cc1 (stereo unspecified) | 10µM | . | . | . | . | .
O=C(Nc1ccc(Cl)cc1)OCCN1CCN(Cc2ccccc2)CCC1=O | . | / | / | / | / | .
O=C1Nc2ccccc2/C1=C/c1ccccc1Cl | . | . | . | / | . | .
CC(=C1C(=O)c2ccccc2C1=O)N1CCN(C/C=C/c2ccccc2)CC1 | ? | . | ? | / | . | 56.2µM
CCC(C)NC(=O)Cn1c(=O)n(-c2cc(OC)cc(OC)c2)c(=O)c2ccccc21 (stereo unspecified) | . | . | . | / | . | /
SMILES | G9a inh | HP1b binding inh | BAZ2B inh | L3MBTL1 block | JMJD2A Tudor | Sfp PPTase inh
CCN1CCOC(=O)C1CC(=O)Nc1cc(C)ccc1OC (stereo unspecified) | 10µM | . | . | / | . | /
Cc1ccc(C)c(N2CCN(C(=O)C(CC(C)C)NS(=O)(=O)c3ccc4nc(C)sc4c3)CC2)c1 (stereo unspecified) | . | . | . | / | . | /
Cc1cc(C)cc(NC(=O)C(=O)NC(C)c2ccccc2)c1 (stereo unspecified) | . | . | . | / | . | /
Cc1ccc(Nc2ncnc3c2nnn3Cc2ccccc2)cc1 | . | . | . | . | . | .
Cc1ccccc1N=Nc1c(C)[nH]n(-c2ccccc2)c1=O | 2.24µM | 35.5µM | ? | . | ? | .
Cn1c2ccccc2c2c(C(=O)N3CCN(c4cccc(Cl)c4)CC3)cn(C3CCCCC3)c(=O)c21 | . | . | . | / | . | /
O=C(NCSc1ccccc1)c1ccccc1 | .[2.33 µM] | . | . | . | . | /
O=C(COc1ccccc1)N1CCc2ccccc21 | ? | . | . | . | . | .
O=C1CSC(=S)N1/N=C/c1cc(Br)c(O)c(Br)c1 | 39.8µM | . | 35.5µM | / | 15.8µM | ?
CC(C)CC(=O)n1nc(-c2ccco2)nc1NCc1ccc(Cl)cc1 | . | . | . | / | . | /
COc1cccc(NC(=O)Cn2c(=O)n(CC(=O)NCCc3ccccc3)c(=O)c3sccc32)c1 | . | . | . | / | . | /
Cc1c(C(=O)NCc2c(F)cc(F)cc2F)oc2ccc(S(=O)(=O)N3CCOCC3)cc12 | . | . | . | / | 22.4µM | .
CCSC1=N/C(=C\c2ccc3c(c2)OCO3)C(=O)S1 | . | . | . | ? | . | .
COc1ccccc1-n1c(/C=C/c2c(C)n(C)c3ccccc23)nc2ccccc2c1=O | . | . | . | / | . | /
CC(C)(C)c1ccc(C(=O)CCCSC2=C(C#N)C(c3ccco3)C3=C(CCCC3=O)N2)cc1 (stereo unspecified) | ? | . | . | . | ? | 50.1µM
